C2C12 statin = suppressors of simvastatin-induced myotoxicity in C2C12 myotubes | ATP luminescence, 48 h; scaled: DMSO 0, geranylgeraniol control 100 | rescue of ATP level, % at 7.49 µM | 330,000 tested, 0.78% active | AID 602340;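 active = mean ATP rescue above about 67%, or every replicate alone reaching that limit, limit read from the data, passing the limit was not always enough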;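 also: myotubes were challenged with 10 µM simvastatin during compound exposure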
PGC1a acetyl inh = PGC1a acetylation modulation, inhibitor mode; U2OS PGC1a acetylation, AlphaScreen anti-acetyl-lysine; with virally co-expressed GCN5 acetyltransferase; inhibition, % at 15.6 µM; 350,000 tested, 0.17% active; AID 651687;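 active = every replicate shows inhibition of at least 40%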
DENV2 CPE = protects cells from dengue virus 2 cytopathic effect | DENV2-infected cells, cytopathic effect rescue, plate reader | CPE inhibition, % at 9.99 µM | 350,000 tested, 1.7% active; in the data active = CPE inhibition above about 20%, passing the limit was not always enough; tested in BHK-21 cells
miR122 inh = blocks miR-122 activity in Huh7 sensor cells; Huh7 miR-122 Renilla luciferase sensor, 48 h; neutral wells = 0, positive control = 100; activation (reporter increase), % at 12.5 µM; AID 602342; 340,000 tested, 0.3% active;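 active = mean replicate activation score at least 90 and every replicate individually at or above 90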;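 also: higher luciferase means less miR-122 activity so hits act as miR-122 inhibitors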
PvdQ acylase = blocks Pseudomonas aeruginosa PvdQ acylase activity. inhibition, % at 10 µM. 340,000 tested, 0.063% active. purified PvdQ acylase, fluorescence plate reader; in the data active = inhibition above about 30%, passing the limit was not always enough
Numbers stand for hits; – = inactive; ? = inconclusive; · = no result shown; ! = a repeat was not active; [ ] = remark or other dose. Only some compounds are listed: those with a hit (about 2.2% of all), similar ones and a draw of the others.

SMILES	C2C12 statin	PGC1a acetyl inh	DENV2 CPE	miR122 inh	PvdQ acylase
COc1ccc(S(=O)(=O)N2CCOCC2)cc1NC(=O)CSc1ncccn1	110	–	–	–	–
CSCc1c(C(=O)NC2CCCc3ccccc32)oc2ccccc12 (centres undefined)	102.4	–	·	–	–
CC(C)NC(=O)N(C)C[C@@H]1OCCCC[C@@H](C)Oc2ccc(NS(=O)(=O)c3ccc(Cl)cc3)cc2C(=O)N([C@H](C)CO)C[C@H]1C	·	–	–	–	·
Cc1ccc(S(=O)(=O)Nc2ccc3c(c2)C(=O)N([C@H](C)CO)C[C@@H](C)[C@H](CN(C)C(=O)NC2CCCCC2)O3)cc1	–	–	41	–	·
NS(=O)(=O)OCC(Cc1ccccc1)N1C(=O)c2ccccc2C1=O (centres undefined)	110.6	–	–	–	–
C[C@@H]1CN([C@@H](C)CO)C(=O)c2cc(NC(=O)Nc3ccccc3)ccc2O[C@@H]1CN(C)Cc1ccc(C(=O)Nc2ccccc2N)cc1	–	–	–	170[16.7 µM]	·
O=C(c1cccc(F)c1)N1CC2(C1)[C@H](c1ccccc1)[C@@H](CO)N2C(=O)C1CC1	·	–	–	·	·
Cc1ccc([C@@H]2CC=C(C(=O)O)[C@H](c3ccc(C(C)(C)C)cc3)N2S(=O)(=O)c2ccc(C)cc2)cc1	–	–	?	–	–
CC(C)NC(=O)N(C)C[C@H]1Oc2ccc(NC(=O)CCC(F)(F)F)cc2C(=O)N([C@H](C)CO)C[C@H]1C	–	–	71.5	–	·
C[C@@H]1CCCCO[C@@H](CN(C)Cc2ccc(C(=O)O)cc2)[C@H](C)CN([C@H](C)CO)C(=O)c2cc(NC(=O)c3ccccc3)ccc2O1	·	–	78.7	–	·
C[C@H](CO)N1C[C@H](C)[C@H](CN(C)C(=O)Nc2ccc(C(F)(F)F)cc2)Oc2ncc(-c3ccc(C#N)cc3)cc2C1=O	–	–	–	–	·
C[C@@H]1CN([C@H](C)CO)C(=O)c2cccc(NS(=O)(=O)c3cn(C)cn3)c2O[C@H]1CN(C)C(=O)NC1CCCCC1	–	–	?	–	·
COc1ccc(C(CC(=O)N2CCCC(C)C2)c2c(O)cc(OC)cc2OC)cc1 (centres undefined)	–	–	–	–	–
COc1ccc(CN(C)C[C@@H]2OCCCC[C@H](C)Oc3ccc(NC(=O)Cc4ccccc4)cc3C(=O)N([C@H](C)CO)C[C@@H]2C)cc1	·	–	27	–	·
Cc1c(NC(=O)/C(C#N)=C/c2ccccc2)c(=O)n(-c2ccccc2)n1C	·	–	–	–	–
CCCNC(=O)NC[C@@H]1[C@H](c2ccc(C3=CCCCC3)cc2)[C@@H](CO)N1C(C)=O	–	–	–	–	·
COc1ccc(COC(=O)C2=C(C)NC(=O)NC2c2ccc(F)cc2)cc1 (centres undefined)	–	–	61	–	–
C[C@@H]1CCCCO[C@@H](CN(C)C(=O)Nc2cccc3ccccc23)[C@H](C)CN([C@H](C)CO)C(=O)c2cc(NS(=O)(=O)c3ccc(Cl)cc3)ccc2O1	87	–	–	–	·
O=C(NCc1ccco1)c1ccccc1NS(=O)(=O)c1ccc2c(c1)OCCO2	109	–	·	–	–
CCCN1C[C@H](C)[C@@H](OC)CN(C)C(=O)c2ccc(NS(C)(=O)=O)cc2OC[C@H]1C	–	·	27.3	–	·
O=C(C[C@@H]1CC[C@H]2[C@@H](COC[C@H](O)CN2C(=O)c2ccccc2F)O1)NCc1ccc(-c2ccccc2)cc1	–	–	–	–	·
Cc1ccccc1NS(=O)(=O)c1cc(OCC(N)=O)c(C)cc1Cl	–	·	–	–	–
O=C(C1CCOCC1)N1CC(=O)N2[C@@H](CO)[C@@H](c3ccc(C#CC4CCCC4)cc3)[C@@H]2C1	·	·	–	·	·
Clc1ccccc1CNc1ncnc2nc[nH]c12	101	–	–	–	–
CCC[C@H]1CC(=O)C=C(c2ccc(OC)cc2)ON1C(=O)OC(C)(C)C	–	·	57	·	–
SMILES	C2C12 statin	PGC1a acetyl inh	DENV2 CPE	miR122 inh	PvdQ acylase
CN1C(=O)c2cc(NS(=O)(=O)c3cccc(F)c3)ccc2OC[C@@H]2O[C@H](CC(=O)NCCN3CCCCC3)CC[C@H]21	–	–	–	–	·
O=C(c1cccc(F)c1)N1CC2(C1)[C@H](c1ccccc1)[C@H](CO)N2C(=O)C1CC1	·	–	34	·	·
NCC[C@H]1CC[C@@H](NC(=O)C2CC2)[C@@H](CO)O1	·	·	–	·	·
COc1ccc(C(C(=O)NC2CCCCC2)N(Cc2cccs2)C(=O)Cc2c[nH]c3ccccc23)cc1 (centres undefined)	–	–	·	–	–
C/C=C/c1ccc2c(c1)O[C@@H](CN(C)C(=O)Nc1ccccc1)[C@H](C)CN([C@H](C)CO)S2(=O)=O	–	–	28	–	·
C[C@@H]1CN([C@H](C)CO)C(=O)c2cccc(NS(=O)(=O)c3ccccc3)c2O[C@@H]1CN(C)C(=O)Nc1ccc(F)cc1	–	–	34	–	·
CCOc1ccccc1N1CCN(C2=C(NS(=O)(=O)c3cccs3)C(=O)c3ccccc3C2=O)CC1	110	–	·	–	–
CC1(C)OC(=O)C2=C(C[C@@H](C3CC3)O[C@@H]2C2CC2)O1	·	·	61	·	·
Cc1noc(C)c1S(=O)(=O)Nc1ccc2c(c1)CC(=O)N([C@H](C)CO)C[C@H](C)[C@@H](CN(C)S(=O)(=O)c1cccs1)O2	–	–	–	–	·
C[C@H]1CN([C@@H](C)CO)C(=O)Cc2cc(NC(=O)CCN3CCOCC3)ccc2O[C@@H]1CN(C)Cc1ccc(C(=O)Nc2ccccc2N)cc1	·	–	–	·	·
Cc1ccc(NC(=S)NC(=O)C2CCCC2)cc1C	·	–	–	–	–
Cc1ccc(NS(=O)(=O)c2ccc(-c3ccc(=O)[nH]n3)o2)cc1N(C)C	–	–	–	–	–
C=CCOc1ccc(C2NC(=S)NC(C)=C2C(=O)c2ccccc2)cc1OC (centres undefined)	·	·	·	·	–
CC1C=NC(S(=O)(=O)N2CC[C@@H]3[C@H](CO)N(C)c4ccc(-c5ccccc5)cc4[C@@H]32)=N1 (some centres undefined)	–	–	?	–	·
CC(C)c1ccc(CNc2nc3nc4c(c(=O)n3[nH]2)CCC4)cc1	111	–	–	–	–
CC(=O)c1cccc(NC(=O)NCc2ccccn2)c1	–	–	–	–	–
CCCC(=O)Nc1ccc2c(c1)OC[C@H](C)N(Cc1ccccc1F)C[C@H](C)[C@@H](OC)CN(C)C2=O	–	–	21	·	·
Cc1noc(C)c1NC(=O)Nc1cccc2c1O[C@H](CN(C)Cc1ccc(C(F)(F)F)cc1)[C@H](C)CN([C@@H](C)CO)C2=O	–	–	21	–	·
C[C@H]1CCCCO[C@@H](CN(C)C(=O)c2ccncc2)[C@@H](C)CN([C@@H](C)CO)C(=O)c2cc(NC(=O)NC3CCCCC3)ccc2O1	·	–	21	–	·
O=C(CCN1CCCCC1)N[C@@H]1CC[C@@H](CCNS(=O)(=O)c2ccccc2)O[C@@H]1CO	–	–	–	–	·
